The text below walks through data of PubChem BioAssay (NCATS).

For test [1], the target named is Glutathione peroxidase 1 (Homo sapiens) (UniProt P07203). Briefly: Primary qHTS Assay for Inhibitors of Recombinant Selenoprotein Glutathione Peroxidase 1 (GPX1) (AID 1845191). Further: nearly all actives have a fitted effect of over 65% in size. Further: potency means the concentration at half of the fitted maximal effect. On activity, negative = inhibition: on the % scale 0 is the no-effect control and ±100 the full control effect. The method in brief:
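GPX1 10 nM, GR 100 nM, GSH 1 mM, NADPH 0.5 mM, CHP 0.5 mM (final). 30-min cpd preincubation, RT. Ex340/Em450 read t=0, t=15 min.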
Background: qHTS replaces the single test concentration by a dilution series.

Test [2] concerns the target Phospholipid hydroperoxide glutathione peroxidase GPX4 (Homo sapiens) (UniProt P36969). Briefly: Primary qHTS Assay for Inhibitors of Recombinant Selenoprotein Glutathione Peroxidase 4 (GPX4) (AID 1845192). Further: nearly all actives have a fitted effect of over 65% in size. The method in brief:
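qHTS, GR-coupled: GPX4 200 nM + cpd 30 min RT → GSH 1 mM, NADPH 0.5 mM, GR 100 nM → CHP 0.5 mM start; fluor 340/450 at t0 and t15 min; no-enzyme wells as control.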

Test [3] addresses Luciferin 4-monooxygenase (Photinus pyralis) (UniProt P08659). Description: Primary firefly luciferase (FLuc) qHTS assay for identification of artifact compounds. (AID 1845220). Further: nearly all actives have a fitted effect of over 60% in size. Further: potency means the concentration at half of the fitted maximal effect. The method in brief: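 qHTS, 15 min compound preincubation with substrate (10 uM luciferin, 10 uM ATP) at RT, then 10 nM FLuc; 5 min; luminescence; % inhibition vs no-enzyme/DMSO controls, 4-parameter Hill fit.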

A short description of test [4]: Primary fluorescence-based thiol-reactive (MSTI) qHTS assay for identification of artifact compounds. (AID 1845221). Further: nearly all actives have a fitted effect of over 65% in size. Further: potency means the concentration at half of the fitted maximal effect.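 On activity change, negative = thiol reactive: series mostly up to about 54 µM; thiol-reactive compounds lower the probe fluorescence signal.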 The method in brief: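 Curve-fitted percent inhibition (4-parameter Hill) derived from fluorescence, Ex 525/Em 598 nm, scaled with Acetyl-MSTI and MSTI; 1 h incubation at room temperature.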
The test system of test [5] is Nanoluciferase (engineered Oplophorus gracilirostris luciferase). Briefly: Primary Nanoluciferase (NLuc) qHTS assay for identification of artifact compounds. (AID 1845222). Further: series mostly up to about 54 µM. The method in brief:
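Luminescence read-out of secreted NLuc in S16 cell conditioned medium (1:55); compounds tested with 15 min RT preincubation, then Nano-Glo substrate 1:100, 5 min. % inhibition vs no-enzyme and DMSO controls, 4-parameter Hill fit.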

The nature of test [6]: Primary redox qHTS assay for identification of artifact compounds. (AID 1845223).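 Further: 0% = DMSO and 100% = reference compound.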 The method in brief: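 Redox-cycling detection via DTT (250 uM final) oxidation coupled to Amplex Red (25 uM)/HRP (250 mU/mL) in HBSS. 15 min preincubation plus 30 min after DTT, room temperature. Ex/Em 525/598 nm; 4-parameter Hill fit against DMSO and 10 uM DA3003.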

Molecules are shown by their SMILES. Where “and” joins values, the source holds several entries; their conditions need not be identical. Equal entries are not always repeated. Results filed as inconclusive are left out. Some compounds were tested as several samples or in several runs, with calls that do not always agree. Calls of active or inactive are those of the source. The call rests on the fitted dose curve; in most records, active means well fitted curve in the direction sought with a large enough effect; inconclusive means small, poorly fitted or top-dose-only effect, or another doubt; inactive means no such curve, though single readings can be large; an effect the other way counts as inactive or inconclusive.

Phospholipid hydroperoxide glutathione peroxidase GPX4 (Homo sapiens), sequence (P36969 whole entry, looked up): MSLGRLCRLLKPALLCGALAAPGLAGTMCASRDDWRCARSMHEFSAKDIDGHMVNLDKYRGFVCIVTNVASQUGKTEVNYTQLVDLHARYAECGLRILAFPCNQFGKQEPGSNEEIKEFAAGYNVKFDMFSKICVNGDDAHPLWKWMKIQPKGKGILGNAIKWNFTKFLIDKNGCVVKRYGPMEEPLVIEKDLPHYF
Glutathione peroxidase 1 (Homo sapiens), sequence (P07203 whole entry, looked up): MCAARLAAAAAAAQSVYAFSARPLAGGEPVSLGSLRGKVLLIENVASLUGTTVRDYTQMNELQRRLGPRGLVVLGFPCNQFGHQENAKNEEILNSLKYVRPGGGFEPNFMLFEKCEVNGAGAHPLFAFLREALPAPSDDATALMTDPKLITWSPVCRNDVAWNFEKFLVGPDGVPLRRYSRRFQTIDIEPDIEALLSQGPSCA

For the compound `CC(=O)Nc1cccc(Nc2ncnc(N3CCC(OCc4ccc(OC(F)(F)F)cc4)CC3)n2)c1C`, the Potency entry in test [1], in test [2], in test [3], in test [4], in test [5] and in test [6] was “inactive” each time.
On to `O=C(Nc1ccc(N2C(=O)[C@@H]3[C@H](C2=O)[C@@H]2C=C[C@H]3C2)c(Cl)c1)c1ccccn1`, for which the Potency result in test [1], in test [2], in test [4], in test [5] and in test [6] was “inactive” throughout. The Potency in test [3] is 19 µM (active).
Consider `Cc1cccc(N2CCN(C(=O)c3cc(S(=O)(=O)N(C)C)ccc3N3CCCC3)CC2)c1C`, for which the Potency result in test [1], in test [2], in test [3], in test [4], in test [5] and in test [6] was “inactive” each time.
For `C=C1CO[C@@]2(O[C@H]3CC4C5CC=C6C[C@@H](O)C[C@@H](O[C@@H]7OC[C@H](O)[C@H](O[C@@H]8OC[C@@H](O)[C@H](O)[C@H]8O)[C@H]7O[C@@H]7O[C@@H](C)[C@H](OC(C)=O)[C@@H](OC(C)=O)[C@H]7OC(C)=O)[C@]6(C)C5CC[C@]4(C)[C@@H]3[C@@H]2C)[C@@H](O)[C@H]1OC1OC(C)C(O)C(O)C1O` (stereo not given in full), the results for the activity, negative = inhibition in test [1] and in test [5] were 0.917% [at 9.52 µM] (inactive) and 1.51% [at 11.6 µM] (inactive), respectively. Moreover, the results for the outcome in test [2] and in test [3] were “inactive [at 9.73 µM]” and “inactive [at 11.6 µM]”, respectively. Also, the activity change, negative = thiol reactive in test [4] is 69.1% [at 11.5 µM] (inactive). Besides, the redox activity (% of DA3003) in test [6] is 7.69% [at 11.5 µM] (inactive).
On to `CCOc1ccc(Cc2nc(-c3c(C)nc4ccccn34)cs2)cc1`, for which the Potency entry in test [1], in test [2], in test [3], in test [5] and in test [6] was “inactive” in each case. In test [4], the Potency was 1.68 µM (active).
Regarding `N#Cc1ccc2ncnc(NCCc3ccccc3)c2c1`, the Potency entry in test [1], in test [2], in test [3], in test [4], in test [5] and in test [6] was “inactive” each time.
Regarding `O=C(NCCCCCCCCNC(=O)C(Cl)Cl)C(Cl)Cl`, the Potency result in test [1], in test [2], in test [3], in test [4], in test [5] and in test [6] was “inactive” each time.
For the compound `CC(=O)CC(=O)Nc1ccc(Cl)c(C(F)(F)F)c1`, the Potency entry in test [1], in test [2], in test [3], in test [4], in test [5] and in test [6] was “inactive” each time.
For `C=C1C(=O)OC2CC(C)=C(C(C)CCCOC(C)=O)C(OC(=O)CC(C)CC)C12` (stereo not given), the Potency entry in test [1], in test [2], in test [3], in test [4], in test [5] and in test [6] was “inactive” in each case.
As to `CC#C[C@@H](CC(=O)O)c1ccc(OCc2ccc(CN3CCC4(C=Cc5ccccc54)CC3)s2)cc1`, the Potency entry in test [1], in test [2], in test [3], in test [4], in test [5] and in test [6] was “inactive” in each case.
`C=C1C(=O)OC2/C=C(\COC(C)=O)CC/C=C(\C=O)CC(OC(=O)CC(C)C)C12` (stereo not given): the Potency entry in test [1], in test [2], in test [3], in test [4], in test [5] and in test [6] was “inactive” throughout.
Consider `CC(C)n1cnc2c(-c3cnc(N)nc3)nc(N3CCOCC3)nc21`, for which the Potency result in test [1], in test [2], in test [3], in test [4], in test [5] and in test [6] was “inactive” throughout.
Regarding `C=C1C(=O)O[C@@H]2/C=C(\C)CC/C=C(\C)CC[C@@H]12`, the Potency result in test [1], in test [2], in test [3], in test [4], in test [5] and in test [6] was “inactive” in each case.
As to `O=C(CN1C2=NCCN2c2ccccc21)c1ccc(-c2ccccc2)cc1`, the Potency entry in test [1], in test [2], in test [3], in test [4], in test [5] and in test [6] was “inactive” each time.
Turning to `Cc1cccc(CC(=O)N2CCc3c2ccc(-c2cn(C)c4ncnc(N)c24)c3F)n1`, the Potency result in test [1], in test [2], in test [3], in test [4], in test [5] and in test [6] was “inactive” each time.
Regarding `COc1ccccc1S(=O)(=O)Nc1ccc2c(c1)CN(C)C(=O)N2`, the Potency entry in test [1], in test [2], in test [3], in test [4], in test [5] and in test [6] was “inactive” each time.
`O=C(CSc1nc2ccccc2c(=O)n1-c1ccccc1)Nc1ccc2c(c1)CCC2`: the Potency entry in test [1], in test [2], in test [3], in test [4], in test [5] and in test [6] was “inactive” throughout.
With `O=C(Nc1cccnn1)N1CCN(c2nccc(-c3ccc(F)c(F)c3)n2)CC1`, the Potency entry in test [1], in test [2], in test [3], in test [4], in test [5] and in test [6] was “inactive” each time.
As for `CN(C)c1ccnc2sc3c(=O)n(N4CCCCCC4)cnc3c12`, the Potency entry in test [1], in test [2], in test [3], in test [4], in test [5] and in test [6] was “inactive” each time.
As for `CCC(C)CNCC(=O)N1CCc2sccc2C1COc1cccc(C)c1` (stereo not given), the Potency result in test [1], in test [2], in test [3], in test [4], in test [5] and in test [6] was “inactive” in each case.
Turning to `O=S(=O)(N[C@H]1CCCC[C@@H]1N1CCOCC1)c1ccc(Cl)cc1`, the Potency entry in test [1], in test [2], in test [3], in test [4], in test [5] and in test [6] was “inactive” in each case.
Consider `Cn1cc(-c2ccc3c(c2)CCN3C(=O)Cc2cccc(C(F)(F)F)c2)c2c(N)ncnc21`, for which the Potency entry in test [1] was “inactive and 18.3 µM (active)”; in test [4], 29.9 µM (active). Besides, the Potency result in test [2], in test [3], in test [5] and in test [6] was “inactive” each time.
In the case of `Fc1ccc(-c2nc(-c3c(F)cccc3F)[nH]c2-c2ccncc2)cc1`, the Potency entry in test [1], in test [2], in test [3], in test [4], in test [5] and in test [6] was “inactive” each time.
As to `CCCC(=O)C1(c2ccccc2)CCN(C(=O)[C@@H](Cc2ccc(OC)cc2)NC(=O)[C@@H](N)Cc2cncn2C)CC1`, the Potency entry in test [1], in test [2], in test [3], in test [4], in test [5] and in test [6] was “inactive” throughout.
`COc1ccccc1N1CCN(CC(C(=O)NC(C)(C)C)c2ccccc2)CC1` (stereo not given): the Potency result in test [1], in test [2], in test [3], in test [4], in test [5] and in test [6] was “inactive” each time.
